Experimental findings from PubChem BioAssay AID662 (National Center for Advancing Translational Sciences (NCATS), 2007) are described below.

Out of some 71,000 compounds screened, about 1,800 (2.5%) were called active. About 26% were inconclusive and are not listed. The call rests on the fitted dose curve; in most records, active means well fitted activation curve with a large enough effect in the signal ratio, with a control signal flat (not every such curve was filed as active); inconclusive means small, poorly fitted or top-dose-only effect, or effect the other way, or a change in a side signal; inactive means flat fitted curve, though single readings scatter; the % refers to the signal ratio. Many of the other results were omitted from the sample, so actives are more common in it than they were.
Potency means the concentration at half of the fitted maximal effect.

The test can be described thus: Cell signaling CRE-BLA (Fsk stim). On activity change, negative = inhibition: % of control where 0% means no effect. To be noted: CHO CRE-bla reporter (cAMP response element driving beta-lactamase), forskolin EC10, beta-lactamase ratio; series mostly up to 38.2 µM; activity change, negative = inhibition: at the top concentration. From the text: NIH Molecular Libraries Screening Centers Network [MLSCN]
NIH Chemical Genomics Center [NCGC]
Assay Provider: Marshall W. Nirenberg, U.S. National heart lung & blood institute
Memories persist for different lengths of time, from seconds or minutes to a lifetime. There are two kinds of memory: short-term memory (STM) and long-term memory (LTM). STM lasts for minutes to hours, which maybe mediated by modifications of molecules involved in synaptic functions. LTM lasts for days or longer, and may be due to the formation of new synapses or restructuring of existing synapses. LTM, but not STM, requires gene transcription and synthesis of proteins. CREB (cyclic-AMP Responsive Element Binding Protein) is one of the candidates plays an important role for enhancement of some types of LTM. CREB, a family of transcription factors, regulates the transcription of genes containing cAMP Responsive Elements (CRE). CRE is a nucleotide sequence often found in the promoter regions of genes that are binding sites for CREB.
Using a beta-lactamase reporter-gene under control of cAMP responsive element, a cell-based assay [CellSensor(TM) CRE-bla CHO developed by Invitrogen Corp.] was used to measure forskolin-induced signaling. Library compounds were measured for their ability to modulate positively or negatively the action of EC10 NKH 477, a water soluble forskolin, on reporter gene activity. Compounds were screened in a titration series in 1536-well format. Positive and negative modulators were identified based on the AC50 values derived from the screening data.
NCGC Assay Protocol Summary
2000 cells/5uL in Opti-MEM medium containing 0.5% dialyzed FBS, 0.1 mM NEAA, 1 mM sodium pyruvate and 10 mM HEPES was dispensed into 1536-well plates and cells were cultured at 37 degrees Celsius overnight. […] And then the plates were incubated at 37 degrees Celsius for 3 hours. 1 uL of CCF4-dye mixture was added to each well. After incubated at room temperature for 2 hours the plates were measured on an EnVision plate reader at Excitation 405nm, Emission1=460nm and Emission 2=530nm. The %Activity was determined from the ratio of 460nm/530nm.
Keywords: NIH Roadmap, MLSCN, MLSMR, qHTS, NCGC, CRE, beta-lactamase reporter-gene assay.
Take `CCCc1nc(SCC(=O)Nc2ccccc2OC)c2c(=O)n(C)c(=O)n(C)c2n1`: the Potency was 2.51 µM (active). For `CCOc1cccc(-c2nnc3sc(COc4ccc(OC)cc4)nn23)c1`, the “activity change, negative = inhibition” value was 26.2% (inactive). For the compound `O=C(CCCOc1ccccc1)Nc1cccc(C(=O)O)c1`, the “activity change, negative = inhibition” value is -1.76% (inactive). The same measure, in the same setting: the value for `CCOc1ccccc1Nc1nnc(SCC(=O)Nc2cc(C)on2)s1` was -11.6% (inactive); that for `COc1ccccc1N1CCN(C[C@@H]2CN3C(=O)N(C)c4ccccc4C3=N2)CC1` was -8.31% (inactive); that for `O=C(Nc1ccccc1)N[C@H]1C[C@H](C(=O)O)Nc2cc(Cl)cc(Cl)c21` was -9.62% (inactive).

In the case of `O=C(Cn1cnc2c(cnn2-c2ccc(F)cc2)c1=O)NCCc1ccccc1`, the “activity change, negative = inhibition” value was -4.15% (inactive). As for `CCOC(=O)CNC(=O)c1nn(-c2cccc(OC)c2)c(=O)c2ccccc12`, the “activity change, negative = inhibition” value was 14.6% (inactive). Take `COc1cc2c(cc1OC)C(c1ccc(C)o1)CC(=O)N2` (stereo unspecified): the “activity change, negative = inhibition” value was 17.5% (inactive). On the same count and under the same terms, with `COC(=O)[C@H]1C[C@@H]1[C@H](NC(=O)Oc1ccc(F)cc1)c1ccccc1` the figure was 1.37% (inactive). On to `CCN1C(=O)c2cccc3c(N)ccc1c23`, for which the Potency was 10 µM (active).

As for `Cc1cccc(C(=O)O)c1`, the “activity change, negative = inhibition” value was -9.1% (inactive). Regarding `O=C(Nc1ccccc1N1CCN(C(=O)c2ccccc2)CC1)c1ccc2c(c1)OCO2`, the “activity change, negative = inhibition” value was -2.12% (inactive). On to `C=CCc1cccc2cc(C(=O)OCC)c(=O)oc12`, for which the “activity change, negative = inhibition” value was 18.5% (inactive). The same measure, in the same setting: the value for `COC(=O)c1ccc(CSc2ccccc2C)o1` was -26.7% (inactive). Still for that read-out and setting: the value for `CCCCC/C=C/C=C/C=O` was -1.75% (inactive); that for `Cn1c(=O)n(C)c2cc(CNc3ccc(N4CCOCC4)c(C(=O)O)c3)ccc21` was -4.36% (inactive); that for `COc1ccccc1C(=O)n1nc(-c2ccccc2)nc1N` was -11% (inactive). The same measure, in the same setting: with `COc1ccccc1NC(=O)C1=C(C)NC2=C(C(=O)CCC2)C1c1ccc(C)o1` (stereo unspecified) the figure was -1.9% (inactive). On to `CCCOc1ccccc1C1CC(=O)Nc2cc3c(cc21)OCO3` (stereo unspecified), for which the Potency was 10 µM (active). In the case of `Nc1nnc(C2CCCC2)s1`, the “activity change, negative = inhibition” value is 3.27% (inactive). On to `Cc1cc(C)c2nc(N3CCCC3)c(C#N)cc2c1`, for which the Potency is 10 µM (active). The same measure, in the same setting: with `COc1cccc(Cn2c(=O)c(C)nc3cnc(Oc4ccccc4)nc32)c1` the figure was 10 µM (active). With `CCOc1ccc2nc(SC(CC)C(=O)Nc3cc(C)on3)sc2c1` (stereo unspecified), the “activity change, negative = inhibition” value is 5.36% (inactive).

Regarding `C=C(C)Cn1c(SCC(=O)NCc2ccco2)nc2sc3c(c2c1=O)CCC3`, the “activity change, negative = inhibition” value is 6.87% (inactive).

Consider `CCn1cc(C(=O)N2CCN(Cc3ccc4c(c3)OCO4)CC2)c2cc(OC)c(OC)cc2c1=O`, for which the Potency was 7.94 µM (active). Take `C/C(=C\C(=O)c1cccnc1)Nc1ccc(C)c(C)c1`: the “activity change, negative = inhibition” value is 13.6% (inactive). In the case of `COC(=O)C1(C)C=CCN1C(=O)c1ccccc1` (stereo unspecified), the “activity change, negative = inhibition” value is -3.13% (inactive). With `CC(C)(C)c1nc(NCC2CCCO2)c2nnn(Cc3ccccc3)c2n1` (stereo unspecified), the “activity change, negative = inhibition” value was 7.95% (inactive). The same measure, in the same setting: the value for `O=C(Nc1ccc(-c2nnc(-c3ccccc3)o2)cc1)c1ccc(Br)o1` was -0.431% (inactive). Regarding `COc1c(C)cccc1C(=O)Nc1cc(Cl)ccc1N1CCOCC1`, the “activity change, negative = inhibition” value is 8.77% (inactive). Still for that read-out and setting: the value for `CCOC(=O)c1ccc(-n2c(C)nc3c(cnn3-c3ccccc3C)c2=O)cc1` was 4.93% (inactive). In the case of `CCOc1ccc(C(=O)Nc2cc(OC)ccc2OC)cc1`, the “activity change, negative = inhibition” value is 8.36% (inactive). In the case of `CCn1cc(C(=O)N2CCN(C3CCCCC3)CC2)c2cc(OC)c(OC)cc2c1=O`, the Potency is 10 µM (active). Take `N=c1c2c3c(sc2ncn1N)CCCCC3`: the “activity change, negative = inhibition” value was -0.591% (inactive).

For `COC(=O)C1=C(C)NC(=O)NC1/C=C/c1ccccc1` (stereo unspecified), the “activity change, negative = inhibition” value is -5.12% (inactive). Turning to `CSc1nnc2c(n1)OC(c1cn(C)c3ccccc13)N(C(C)=O)c1ccccc1-2` (stereo unspecified), the activity change, negative = inhibition was 2.27% [at 7.6 µM] (inactive). Same read-out and setting: the value for `Cc1ccc(Br)cc1` was -7.98% (inactive); that for `CCCOC(=O)Nc1ccccc1C(N)=O` was 3.03% (inactive); that for `COc1ccc(-n2c(SC)nc(O)cc2=O)cc1` was -26.5% [at 7.6 µM] (inactive).

For `C=CC(=C)CCC=C(C)C`, the “activity change, negative = inhibition” value was 1.32% (inactive). In the case of `COc1cccc(-n2c(SCC(=O)NC3CCCCC3)nc3n[nH]c(C)c3c2=N)c1`, the Potency was 5.01 µM (active).

Turning to `O=C1CC(N2CCN(C(c3ccccc3)c3ccccc3)CC2)C(=O)N1` (stereo unspecified), the “activity change, negative = inhibition” value was -6.11% (inactive).

As to `Cn1nc(-c2ccc(N3CCOCC3)c(NC(=O)c3ccccc3)c2)c2ccccc2c1=O`, the Potency is 7.94 µM (active).

As to `Cc1cc(C(=O)O)ccc1[N+](=O)[O-]`, the “activity change, negative = inhibition” value was -16.5% (inactive). Same read-out and setting: with `COC(=O)[C@@]1(Cc2ccc(OC)cc2)[C@H]2c3cc(C(=O)N4CCCC4)n(Cc4ccc(OC(F)(F)F)cc4)c3C[C@H]2CN1C(=O)c1ccccc1` the figure was -3.5% (inactive); with `NC(=O)c1ccccc1NC(=O)c1ccccc1F`, 5.08% (inactive).

On to `O=C(CN1CCOCC1)Nc1c(-c2ccccc2)c2cc(Br)ccc2[nH]c1=O`, for which the “activity change, negative = inhibition” value was -5.45% (inactive).

Take `COc1ccc(CNc2ncnc3ccc(-c4cccnc4)cc23)c(OC)c1`: the Potency is 1 µM (active).

Regarding `COc1ccccc1Nc1ncnc2c1oc1ccccc12`, the “activity change, negative = inhibition” value was 31.9% (inactive). For `Cc1cc(NC(=O)Cn2nc(C(F)(F)F)c3c2CCCC3)no1`, the “activity change, negative = inhibition” value is -5.04% (inactive). The same measure, in the same setting: the value for `Cc1cc(C)cc(N)c1` was -7.14% (inactive).

Take `COc1ccc(-c2noc(-c3cccc(OC)c3OC)n2)cc1OC`: the Potency is 2.51 µM (active). For `O=C(O)CN(Cc1ccco1)S(=O)(=O)c1ccccc1`, the “activity change, negative = inhibition” value was 2.24% (inactive). Consider `CCCC[C@@H]1C[C@H]1C(NC(=O)c1ccc(-c2ccccc2)cc1)c1ccc(-c2ccccc2)cc1` (stereo partly specified), for which the “activity change, negative = inhibition” value is 2.34% (inactive). Still for that read-out and setting: the value for `CCCCCCOC(=O)NCC(O)c1ccccc1` (stereo unspecified) was 0.923% (inactive).
